Reference: the supplement of paper PMC11417369
Over roughly 25,000 sequences, “ln(normalized median fluorescence intensity)” has its median near 6.7; the highest 2% begin near 10. The full list was thinned out, with the highest values kept by preference.

Test system: PfHDP1 homeodomain (GST-tagged)
Experiment: gcPBM binding intensity (ln(normalized median fluorescence intensity)); higher = stronger DNA binding
In short: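 Probes on an Agilent 4 × 180k array were primer-extended, double-stranded and 36 bp long, taken from intergenic genomic regions, with negative controls added. GST-tagged P. falciparum DNA-binding domains from E. coli, about 25 μg on average, were applied to the array for 1 h in 1× PBS containing 1% milk, 0.2 mg/ml BSA, 0.5% salmon testes DNA and 0.03% Triton X-100. Binding intensity, obtained after Alexa488 anti-GST antibody detection and a 488 nm scan, is the highest Masliner-normalised natural-log median intensity across replicate spots of either probe orientation.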

| Sequence | gcPBM binding intensity (ln) |
| --- | --- |
| TTTTTTAATATATTATTATAAATATTTTTTATGTGT [GTGCAC_negctrl_site712] | 6.46 |
| AGTAGTCTGGAGAAGAGTACACAGTATCTGGTAACA [XGTACX_site2032] | 6.02 |
| GATCAAAATTATAGAAGTACTTTATATAAATAAAAT [XGTACX_site8161] | 6.41 |
| ATATTTTTATATAATGAACACACATATTATATCATT [CACACA_site8446] | 6.22 |
| TGTAAATTATAACGTGCACACATATTTAAAATGAAA [CACACA_site8915] | 9.88 |
| AAAAGATAATTATGCACACACACACCCCCACCCAAC [CACACA_site2570] | 10.5 |
| ATTATGCACCAACACACACACACACTCCTAAAAAAT [CACACA_site8822] | 11.7 |
| GAAAATAGAAAAAGCACACATATATTTTGGAATGTA [CACACA_site551] | 6.5 |
| TACATACATACATACACACATACATATGTATATATA [CACACA_site2480] | 7.37 |
| ATTATTAATAATTGTGTGCACAAATATTTATATGCT | 10.6 |
| AAAAAAAATTATATATGTACTTATTAATCCTTTTAT [XGTACX_site1387] | 6.11 |
| ACATGTCAAACATTTGCACACAAAAAAATAAAAATT [CACACA_site691] | 10.2 |
| GTAGTGGTTGAATATACACACATATATATATATATA [CACACA_site2651] | 9.39 |
| TTATAAAATGGGCAAACACACACAAAAAAAAGATAT [CACACA_site8476] | 7.42 |
| TATATATTTCGGTGTGCACACTTTTTATTTTTATCC [CACACA_site1726] | 10.7 |
| TGTAGTTTGTCCCATGCATGTTCCATTAAAATATAT [TGCATGCA_site854] | 7.57 |
| AAAAAAAAAAAAAAAGGTACAGTAAAAAATTCCTCT [XGTACX_site5947] | 6.46 |
| CAAGCCCTTCTGCTTACACACAGTAATTATTGTGCA [CACACA_site7399] | 6.34 |
| AATTATTAGCGTGGTGTGCACAAAATTATGGACACA | 9.8 |
| ATATTTAAATAATATTCACACACAAAATTATATTTT [CACACA_site7955] | 6.44 |

| Sequence | gcPBM binding intensity (ln) |
| --- | --- |
| TTTCTATAATATATATGTACATATATAATATGTCGT [XGTACX_site3676] | 6.58 |
| AATAATACACAATTTTGTACGTATTTAAAATATATT [XGTACX_site45] | 6.74 |
| TTTTTATATAACCTTCTTAATTCTTTTTTTTTTTTT [XGTACX_negctrl_site591] | 6.16 |
| TCCAAAATATCCTTCACACACGAACAGTTTCATTTA [CACACA_site5511] | 6.49 |
| ATATATTTTATATGTGTGCACTATATATATATATAT | 10.8 |
| TAATATTTTAATTGTGTGCACATTAATATTATAAAA | 10.3 |
| CATACATACCTATATACACACATATAAAATAATATA [CACACA_site7290] | 6.97 |
| ATAAATATTGCGTGCACACACATAATATTTATATAT [CACACA_site7136] | 10.3 |
| AATTATAATTAATAGAGTACTGAATATATATATATA [XGTACX_site8683] | 8.9 |
| TATTTTTATCAATTCACACATAAATATATTTATATG [CACACA_site5547] | 6.57 |
| ACAAGATAATAGAGAAGTACTAATAAACATACACAA [XGTACX_site6617] | 6.9 |
| TTGCAACTCTTCAATCGTACACATTATTTATTATAT [XGTACX_site1377] | 6.89 |
| CATATATATATATATACACACATATATATTTTCTTT [CACACA_site1457] | 7.04 |
| AACTGAGAAACCGAAGTGCAATATGTATATATACAT | 9.08 |
| ATGATATACTTGAGTGTGCACAAACTATTACTTACA | 11 |
| ATCTTATATATACGTTGTACTACAGGATATGTCATA [XGTACX_site5734] | 6.63 |
| TATATATATATATATACATGCATATATATAATATAT [TGCATGCA_site763] | 9.32 |
| TTTATTTTATCATTTGCACACGCACCCCCACATAAA [CACACA_site8007] | 10.2 |
| GTCGAGGATATATAAAGTACATATATATATATGATA [XGTACX_site1128] | 6.41 |
| AAATGTGAACTATAATAATTTCAACGTCTGATATAA [TGCATGCA_negctrl_site440] | 5.94 |

| Sequence | gcPBM binding intensity (ln) |
| --- | --- |
| TTTTTTATTTATTGTTATACATCTTACTACTTATAA [GTGCAC_negctrl_site381] | 6.63 |
| TATATTTTATATATGGTGCAACTTTTATTTAAATAA | 10.7 |
| AAAAAAAAAAAAACTAGTACATATATATAGTATGAA [XGTACX_site6279] | 6.33 |
| AAATCGTGCACGGACACATGCAGTAGCCGAGAATTA [TGCATGCA_site733] | 11.1 |
| TTATTTTTTTTATATATATGTATAAATATATATATA [XGTACX_negctrl_site441] | 7.84 |
| CGCGAACATACATACACACACATATATATATCTGTA [CACACA_site4277] | 6.98 |
| CCTAGAAAAAAGAACTGTACATATATATATAAATAT [XGTACX_site1680] | 6.65 |
| CTATATTATTTTTCTTGTACGTAGGAAATATAGCTA [XGTACX_site6176] | 6.45 |
| TGCATAATTAAAAATGGTACACTGTATTTATAATAT [XGTACX_site1575] | 6.38 |
| GAAATTAAAAAATTTATGCACACTTTAAAAAAAAAA [CACACA_site3769] | 9.28 |
| TTTGATGGTACACGTACACACCTTGCAAATATTTTT [CACACA_site4645] | 7.13 |
| GCTTATGCTCAATATTGTACTTTTTTTATTTATTCA [XGTACX_site8863] | 10.6 |
| AATTTAATATAATGCACACATAAAACAAAAACAAAA [CACACA_site529] | 10.5 |
| ATATACATATCATGTAGTACAATTTTTTTACTTTTT [XGTACX_site7988] | 6.14 |
| CATATTTCTTTATTGGCACACATTTTTTCAATTATA [CACACA_site1618] | 6.87 |
| TATGAATGCTTTTATGCACACGTACAAAAATATTAT [CACACA_site8851] | 9.99 |
| TTTGTGTTGTATTTTTGTACATAAAATAAACTTAAA [XGTACX_site4637] | 6.65 |
| TTTATCAAAATAAATGCACACAAATTGCACATATCT [CACACA_site8281] | 10.9 |
| ATATAATATTAGTGCACACACAAAAATGTACTAAAC [CACACA_site632] | 10.4 |
